Screening data (PubChem)
uPA generation: blocks generation of uPA at the cell surface; cell surface uPA generation assay, qHTS; Potency, µM (titrated, usually from 38.3 µM), most hits filed as inhibitors; AID 540303; 330,000 compounds, 0.31% hits; active = well fitted inhibition curve with a large enough effect; inconclusive = small, poorly fitted or top-dose-only effect; inactive = no such curve, though single readings can be large or run the other way; tested in mouse RAW 264.7 cells; also: nearly all actives have a fitted effect of over 55% in size
NPC1 promoter act: activates the NPC1 promoter; AID 485313; Potency, µM (series often up to 9.22 µM), hits mostly activators; 320,000 compounds, 2.4% hits; Huh7 NPC1 promoter luciferase reporter, 24 h; also: nearly all actives have a fitted effect of over 60% in size
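Luminescence read-out of NPC1 promoter-driven luciferase in stably transfected Huh7 cells; compounds delivered in DMSO and left 24 h at 37C, 5% CO2, qHTS titration format.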
FLuc modulator: firefly luciferase modulation, counter-screen for miR-21 project. P08659. purified FLuc, Km substrates, luminescence inhibition. Potency, µM (top dose mostly 57.5 µM), most hits filed as inhibitors. 360,000 compounds, 6.9% hits. AID 588342; also: nearly all actives have a fitted effect of over 55% in size
Target sequence (P08659 whole entry, looked up): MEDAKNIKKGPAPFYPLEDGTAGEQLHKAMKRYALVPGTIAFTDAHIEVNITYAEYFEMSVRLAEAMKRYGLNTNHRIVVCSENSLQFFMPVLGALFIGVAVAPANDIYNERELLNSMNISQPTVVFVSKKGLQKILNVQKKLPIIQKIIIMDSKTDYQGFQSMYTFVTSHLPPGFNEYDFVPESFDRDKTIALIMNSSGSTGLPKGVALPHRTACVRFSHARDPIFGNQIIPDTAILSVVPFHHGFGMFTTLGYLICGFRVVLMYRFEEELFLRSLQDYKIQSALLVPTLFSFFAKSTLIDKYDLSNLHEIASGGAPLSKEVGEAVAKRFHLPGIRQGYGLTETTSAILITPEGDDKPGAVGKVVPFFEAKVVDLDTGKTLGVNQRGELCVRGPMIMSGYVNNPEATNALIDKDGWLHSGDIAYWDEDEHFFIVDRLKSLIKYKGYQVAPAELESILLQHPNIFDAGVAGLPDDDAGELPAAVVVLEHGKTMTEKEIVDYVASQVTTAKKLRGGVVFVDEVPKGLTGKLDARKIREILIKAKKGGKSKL
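Purified P. pyralis luciferase (10nM final) with 10uM D-luciferin and 10uM ATP (Km levels) in 50mM Tris acetate pH 7.5, 10mM Mg acetate, 0.01% Tween-20, 0.05% BSA; qHTS 6-point titration, ~60 µM downward; luminescence read.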
SMN2 splice up: increases expression of the SMN2 splice variant | HEK293 SMN2-luciferase splicing reporter, luminescence, 30-36 h | Potency, µM (series often up to 46.1 µM), most hits filed as activators | 210,000 compounds, 2.8% hits; also: nearly all actives have a fitted effect of over 55% in size
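HEK293 cells carry an SMN2 minigene-luciferase reporter in which exon 7 inclusion puts luciferase in frame. Cells were seeded at 2000 cells/well, attached for 10-12 hours, then exposed to compounds for 30-36 hours at 37C before ONE-Glo luminescence.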
ELG1 genotoxic: genotoxicity induction in ELG1-luciferase HEK293T cells; HEK293T ELG1-luciferase reporter, luminescence, 16 h; Potency, µM (titrated, usually from 46 µM), most hits filed as activators; 330,000 compounds, 1.3% hits; also: nearly all actives have a fitted effect of over 60% in size
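16 hr compound incubation (37 °C, 5% CO2) of HEK293T cells carrying luciferase-tagged ELG1; luciferase then measured by ONE-Glo luminescence after 30 min at RT.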
Rab9 promoter act: activates the Rab9 promoter. Huh7 Rab9 promoter-luciferase reporter, luminescence, 24 h. Potency, µM (series often up to 9.22 µM), most hits filed as activators. 320,000 compounds, 2.8% hits. AID 485297; also: nearly all actives have a fitted effect of over 60% in size
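Quantitative HTS format; Huh7 Rab9-luciferase reporter cells (1500/well) receive compound 2 h post-plating, incubate 24 h at 37 °C, then get luciferase reagent for 10 min before luminescence reading.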
A number is an active result; 0 = inactive; ? = inconclusive; - = no result given; [ ] = dose if it differs, or a comment. Rows were chosen to be rich in hits. Some 7.3% of all compounds tested hit in one or more screens of this group. Unless noted, calls follow the shape of the dose curve; as a rule, active = well fitted curve in the direction sought with a large enough effect; inconclusive = small, poorly fitted or top-dose-only effect, or another doubt; inactive = no such curve, though single readings can be large; an effect the other way counts as inactive or inconclusive.

SMILES | uPA generation | NPC1 promoter act | FLuc modulator | SMN2 splice up | ELG1 genotoxic | Rab9 promoter act
NC(=O)c1cn(-c2ccccc2)nc1-c1cc2ccccc2oc1=O | 0 | 0 | 0 | 0 | 0 | 0
N#Cc1c(-n2ncnc2-c2ccc(F)cc2)sc2c1CCCCC2 | - | - | 0.43µM | 0 | - | -
N#Cc1ccc(CN2CCN(C(=O)c3ccc(S(=O)(=O)NCc4ccco4)cc3)CC2)cc1 | ? | 0 | 0 | - | 0 | 0
CC(C)=CC(=O)Nc1ccc(Br)cc1 | 0 | 2.51µM | 4.78µM | 12.6µM | 3.66µM | 1.41µM
COc1ccc(-n2nc([N+](=O)[O-])c(=NCc3ccco3)n2O)cc1 | 0 | 3.5µM | ? | - | ? | 1.4µM
CC(=O)c1cccc(Nc2nn(-c3ccc(OC(F)(F)F)cc3)nc2C(C)=O)c1 | - | - | 6µM | 0 | - | -
CN(Cc1cn(-c2ccccc2)nc1-c1ccc(Cl)cc1)C(=O)CCC(=O)O | 0 | 0 | 10.7µM | 0 | 0 | 0
COc1ccc(NC(=O)CN2C(=O)C(C)(C)c3cc(S(=O)(=O)N4CCCCC4)ccc32)cc1Cl | - | - | 0 | - | - | -
COc1ccc(OC)c(CNC(=O)c2ccc(NC(=O)c3nsc4ccccc34)cc2)c1 | - | - | 6.7µM | - | - | -
CCCc1nc2sc3c(N4CCC(C)CC4)ncnc3c2c2c1CCCC2 | - | - | 0 | 0 | - | -
Cc1cccc(CCn2c(=O)c3ccccc3n(CC(=O)Nc3ccccc3F)c2=O)c1 | - | - | 0 | 0 | - | -
COC(=O)c1sccc1S(=O)(=O)N(CC(=O)Nc1cccc(C)c1C)c1ccc(C)c(C)c1 | - | - | 0 | - | - | -
Cc1ccccc1CSc1nnc(-c2ccncc2)o1 | 0 | 0 | ? | 0 | 0 | 0
O=C(Nc1nccs1)c1ccc(-c2ccc(Cl)cc2)o1 | ? | 1.41µM | 0.213µM | 11.2µM | ? | 1µM
COc1ccc(-c2cc(C(F)(F)F)n3nc(C)c(-c4ccccc4)c3n2)cc1OC | - | - | 0 | 0 | - | -
CC(=O)N(Cc1cccnc1)c1nc2c(C)cccc2s1 | - | - | 0 | - | - | -
COc1cc([N+](=O)[O-])ccc1N=Nc1c(N)[nH]n(-c2ccccc2)c1=O | 0 | 0 | ? | 0 | 0 | ?
Cc1cc(C(=O)Nc2ccc3c(c2)OCO3)cs1 | 0 | 1.8µM | 4.8µM | 13µM | 7.3µM | 1.3µM
COc1ccc(/C=C/C(=O)c2ccncc2)c2ccccc12 | 0 | 0 | ? | 0 | 0 | 0
COc1cccc(C(=O)NCCc2csc3nc(-c4ccccc4F)nn23)c1OC | - | - | 0 | - | - | -
COc1ccc(CN=C(Nc2ccccc2)SC2CC(=O)NC2=O)cc1 (configuration not stated) | 0 | ? | 6.7µM | - | ? | ?
COc1ccc(OC)c(NC(=O)c2ccc(NC(C)=O)cc2)c1 | 0 | 0 | 0 | - | 0 | 0
CN(C)c1ccc(/C=C2/C=C(c3ccc4c(c3)CCCC4)OC2=O)cc1 | 0 | 0 | 0 | - | 0 | 0
Cc1cc(C)c(S(=O)(=O)Nc2ccc(-c3ccc(N4CCCCC4)nn3)cc2)c(C)c1 | - | - | 13µM | - | - | -
O=C(COc1ccc(Cl)cc1Cl)OCC(=O)N1CCCc2ccccc21 | 0 | 0 | 0 | 0 | 0 | 0
SMILES | uPA generation | NPC1 promoter act | FLuc modulator | SMN2 splice up | ELG1 genotoxic | Rab9 promoter act
CCOC(=O)c1noc2ncnc(N3CCN(c4cccc(Cl)c4)CC3)c12 | - | - | 0 | - | - | -
CCn1nnc2cc(C(=O)NCCc3ccccc3F)ccc21 | 0 | 0.32µM | 1.1µM | - | ? | 0.4µM
CCCn1c(O)c(N=NC(=O)c2ccco2)c2ccccc21 | 0 | 0 | 0 | 0 | 0 | 0
Cc1ccc(-c2nc3ccccc3[nH]2)cc1NC(=O)COc1ccccc1[N+](=O)[O-] | - | - | 0 | 0 | - | -
O=C(CNc1ccc2ccccc2c1)N/N=C/c1cc2ccccc2nc1Cl | 0 | 0 | 15µM | 0 | 0 | 0
COc1ccc2nc(SCC(=O)C(C)(C)C)[nH]c2c1 | 0 | 2µM | ? | - | 15µM | 2.2µM
O=C(/C=C/c1ccccc1)N1CCC[C@H]1CO | 0 | 0 | 0 | 0 | 0 | 0
O=C(CSc1nncn2c1cc1sccc12)Nc1ccc(Br)cc1F | - | - | 0 | - | - | -
COc1ccc(-c2coc3cc(OC4OC(CO)C(O)C(O)C4O)cc(O)c3c2=O)cc1 (configuration not stated) | ? | 2.8µM | ? | - | ? | 2.8µM
COCC(=O)N1CCC[C@@]2(CCN(Cc3cc(C(F)(F)F)cc(C(F)(F)F)c3)C2)C1 | - | - | - | 0 | - | -
O=[N+]([O-])c1cccc(-c2nc(-c3ccncc3)no2)c1 | 0 | ? | ? | 0 | ? | ?
Cc1ccc(S(=O)(=O)CC(=O)Nc2nc3ccccc3s2)cc1 | 0 | 0 | 0 | - | 0 | 0
O=C(O)c1cccc(CSc2n[nH]c(-c3ccc(Cl)cc3Cl)n2)c1 | 0 | 0 | 27µM | 0 | 0 | 0
CCc1nnc(NC(=O)C2COc3ccccc3O2)s1 (configuration not stated) | 0 | 3.16µM | 12µM | 11.2µM | ? | 2.82µM
CC(C)Sc1nc(SCC(=O)NCc2ccco2)c2c3c(sc2n1)COC(C)(C)C3 | 0 | 0 | 9.5µM | 0 | ? | 0
COc1ccc(/C=C/c2nc(-c3ccccc3O)n(-c3ccccc3)n2)cc1 | 0 | 0 | ? | 0 | 0 | 0
Cc1ccc(-c2ccc(S(=O)(=O)Nc3cccnc3)cc2)cc1 | 0 | 0 | 0 | - | 0 | 0
CCOC(=O)c1ccc(NC(=O)CCn2ccc(C)n2)cc1 | - | - | 0 | - | - | -
COc1ccc(Nc2ncnc3onc(-c4ccc(Cl)cc4)c23)cc1Cl | - | - | 0 | 0 | - | -
O=C(CN1CCCC1)N/N=C/c1c(O)ccc2ccccc12 | 5µM | 0 | 0 | - | ? | 0
COCCSc1nnc(NC(=O)c2ccc3c(c2)OCO3)s1 | 0 | ? | ? | ? | ? | ?
c1ccc2c(c1)ncn2CCCOc1ccc2c(c1)CCC2 | - | 0 | 15µM | 0 | 0 | 0
COc1ccc([C@]23Cc4cc(C#N)ccc4[C@H](O2)c2c(cc(C)n(Cc4ccccc4)c2=O)O3)cc1 | - | 0[1.84 µM] | 0[11.5 µM] | - | - | 0[1.84 µM]
O=[N+]([O-])c1cccc(S(=O)(=O)Nc2ccc(-c3ccc(N4CCOCC4)nn3)cc2)c1 | 0 | 0 | 21µM | - | 0 | 0
COc1ccccc1CNC(=O)c1oc2c(c1C)-c1nn(Cc3ccc(Cl)cc3)cc1CC2 | - | - | 0 | - | - | -
Cc1ncc(CO)c(/C=N/NC(=S)Nc2ccc(C(C)C)cc2)c1O | 0 | 0 | 13.5µM | - | 0 | 0
CCCCC1CCC(CCCC(C)CCC(=O)O)CC1 (configuration not stated) | - | - | 27µM | 0 | - | -
CC(C)(C)OC(=O)NCCCCCc1cn([C@@H](CO)C(=O)NCCCCCCCCCCC(=O)N2CCN(C(=O)OC(C)(C)C)CC2)nn1 | 11µM | 0 | ? | - | 0 | 0
Brc1ccc(/C=N/Nc2ccc3ccccc3n2)cc1 | 0 | 3.55µM | 3.01µM | ? | ? | 2.51µM
